# Measurements as given in ChEMBL document CHEMBL3988442, “University of Dundee, Small-Polar-MMV Screening Library” (2021).
# For some assays here: Measured potencies and affinities stand elsewhere.
# Tests used:
# Parameters in all cases: scale not given: direction of the effect not stated beside the values
# [1] = target: Protein translocase subunit SecA (Escherichia coli (strain K12)) (UniProt P10408); assay: Assay to Identify E. coli SecA ATPase Inhibitors; type: functional; settings: 30 µM
# [2] = target: T1, Ubiquitin-activating enzyme e1, putative (Leishmania donovani (strain BPK282A1)) (UniProt E9BSI1); assay: Leishmania donovani Ubiquitin Activating Enzyme (LdE1); type: functional; settings: 30 µM
# T1 sequence (whole entry): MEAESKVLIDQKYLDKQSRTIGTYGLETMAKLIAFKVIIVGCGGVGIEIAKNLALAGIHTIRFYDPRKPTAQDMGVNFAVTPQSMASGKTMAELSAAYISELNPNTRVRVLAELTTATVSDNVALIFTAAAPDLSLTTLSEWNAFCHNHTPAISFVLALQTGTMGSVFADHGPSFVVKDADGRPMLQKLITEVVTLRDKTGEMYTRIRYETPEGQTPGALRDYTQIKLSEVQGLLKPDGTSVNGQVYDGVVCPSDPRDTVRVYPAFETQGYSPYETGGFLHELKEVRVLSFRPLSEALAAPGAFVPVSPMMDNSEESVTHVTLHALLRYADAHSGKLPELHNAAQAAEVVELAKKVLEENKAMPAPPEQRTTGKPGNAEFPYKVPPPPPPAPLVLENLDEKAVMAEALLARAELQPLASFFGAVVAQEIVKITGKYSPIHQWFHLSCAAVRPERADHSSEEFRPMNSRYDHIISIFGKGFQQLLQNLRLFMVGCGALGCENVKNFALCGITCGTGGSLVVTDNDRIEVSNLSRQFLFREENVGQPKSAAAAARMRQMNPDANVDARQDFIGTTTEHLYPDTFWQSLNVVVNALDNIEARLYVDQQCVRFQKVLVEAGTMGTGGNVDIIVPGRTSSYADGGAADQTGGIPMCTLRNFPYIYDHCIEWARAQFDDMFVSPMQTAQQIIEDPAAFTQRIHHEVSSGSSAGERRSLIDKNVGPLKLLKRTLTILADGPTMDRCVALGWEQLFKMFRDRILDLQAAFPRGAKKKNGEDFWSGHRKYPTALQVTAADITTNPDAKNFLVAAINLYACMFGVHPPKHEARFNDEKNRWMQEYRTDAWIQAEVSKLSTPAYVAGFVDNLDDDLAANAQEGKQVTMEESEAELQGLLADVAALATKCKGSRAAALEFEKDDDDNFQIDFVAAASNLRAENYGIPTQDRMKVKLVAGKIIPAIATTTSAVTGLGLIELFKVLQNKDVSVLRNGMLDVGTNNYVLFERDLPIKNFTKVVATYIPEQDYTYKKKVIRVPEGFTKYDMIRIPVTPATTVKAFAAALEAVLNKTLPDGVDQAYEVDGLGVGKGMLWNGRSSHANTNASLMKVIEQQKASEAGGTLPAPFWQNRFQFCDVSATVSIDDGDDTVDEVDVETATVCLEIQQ
# [3] = target: AMP-activated protein kinase, AMPK (Homo sapiens) (UniProt P54646+O43741+P54619+Q9UGJ0+Q9Y478+Q13131+Q9UGI9); assay: AMP-dependent Kinase enzyme assay. An in vitro enzyme assay that detects ADP turnover that is directly proportional to AMPK activity. This uses naive AMPK that is activated during the assay with MK-8722; type: functional; settings: 30 µM
# [4] = target: Sialic acid-binding Ig-like lectin 9 (Homo sapiens) (UniProt Q9Y336); assay: Hs-Siglec9 ALPHAscreen SOP 20170721; settings: 10 µM
# Sequence of Sialic acid-binding Ig-like lectin 9 (Homo sapiens) (Q9Y336 whole entry): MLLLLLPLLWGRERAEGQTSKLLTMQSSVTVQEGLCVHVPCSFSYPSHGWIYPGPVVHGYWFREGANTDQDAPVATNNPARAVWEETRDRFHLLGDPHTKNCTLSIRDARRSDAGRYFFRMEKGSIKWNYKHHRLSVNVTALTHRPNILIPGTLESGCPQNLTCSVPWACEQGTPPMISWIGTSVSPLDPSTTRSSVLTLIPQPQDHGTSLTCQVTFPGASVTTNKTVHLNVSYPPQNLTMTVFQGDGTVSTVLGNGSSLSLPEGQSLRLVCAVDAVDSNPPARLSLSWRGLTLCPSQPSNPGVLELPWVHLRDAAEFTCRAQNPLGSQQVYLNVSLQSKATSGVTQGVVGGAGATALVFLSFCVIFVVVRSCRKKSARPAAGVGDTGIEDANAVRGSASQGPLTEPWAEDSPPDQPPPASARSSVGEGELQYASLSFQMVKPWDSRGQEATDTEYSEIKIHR
# Trypanosoma cruzi = assay: Trypanosoma cruzi phosphomannomutase and mannose-1-phosphate guanylyltransferase assay; type: functional; settings: 10 µM
# [5] = target: T2, Arginase-2, mitochondrial (Homo sapiens) (UniProt P78540); assay: in vitro enzyme assay to detect the production of urea directly proportional to the activity of Arginase II; type: functional; settings: 33.3 µM; also: in the data most compounds retested in dose-response had high values
# T2 sequence (whole entry): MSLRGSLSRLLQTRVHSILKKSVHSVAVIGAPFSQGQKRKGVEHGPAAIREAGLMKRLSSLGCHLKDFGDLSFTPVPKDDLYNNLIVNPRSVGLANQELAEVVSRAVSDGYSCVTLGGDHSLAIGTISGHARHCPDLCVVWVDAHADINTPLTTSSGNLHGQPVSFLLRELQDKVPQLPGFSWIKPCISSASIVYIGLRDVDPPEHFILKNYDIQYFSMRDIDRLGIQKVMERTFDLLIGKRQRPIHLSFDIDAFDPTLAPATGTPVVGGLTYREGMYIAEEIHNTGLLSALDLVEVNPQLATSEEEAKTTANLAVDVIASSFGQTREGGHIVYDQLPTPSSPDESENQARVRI
# [6] = target: T3, Proteasome subunit beta (Trypanosoma cruzi) (UniProt O96673); assay: Trypanosoma cruzi proteasome chymotrypsin-like activity (TcProtChymo) assay.; also: in the data most compounds retested in dose-response had high values; type: functional; settings: 9.37 µM
# T3 sequence (whole entry): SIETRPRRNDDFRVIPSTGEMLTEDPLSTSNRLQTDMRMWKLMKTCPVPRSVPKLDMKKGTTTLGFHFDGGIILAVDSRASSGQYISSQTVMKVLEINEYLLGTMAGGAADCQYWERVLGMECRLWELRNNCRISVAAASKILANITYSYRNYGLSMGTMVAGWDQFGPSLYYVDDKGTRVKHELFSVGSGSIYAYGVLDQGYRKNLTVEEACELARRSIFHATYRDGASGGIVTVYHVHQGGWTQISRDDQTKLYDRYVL
# Homo sapiens = organism: Homo sapiens; assay: To identify inhibition of the IFN signalling (Jak-Stat) pathway via expression of an eGFP reporter gene under the control of an IFN-stimulated response element (ISRE) containing MxA promoter.; type: functional; settings: 30 µM
# [7] = target: T4, Tyrosyl-tRNA synthetase, putative (Trypanosoma cruzi (strain CL Brener)) (UniProt Q4DSP6); assay: Trypanosoma cruzi tyrosyl tRNA synthetase (TcYRS) _High Tyrosine SOP; type: functional; settings: 30 µM; also: in the data most compounds retested in dose-response had high values
# T4 sequence (whole entry): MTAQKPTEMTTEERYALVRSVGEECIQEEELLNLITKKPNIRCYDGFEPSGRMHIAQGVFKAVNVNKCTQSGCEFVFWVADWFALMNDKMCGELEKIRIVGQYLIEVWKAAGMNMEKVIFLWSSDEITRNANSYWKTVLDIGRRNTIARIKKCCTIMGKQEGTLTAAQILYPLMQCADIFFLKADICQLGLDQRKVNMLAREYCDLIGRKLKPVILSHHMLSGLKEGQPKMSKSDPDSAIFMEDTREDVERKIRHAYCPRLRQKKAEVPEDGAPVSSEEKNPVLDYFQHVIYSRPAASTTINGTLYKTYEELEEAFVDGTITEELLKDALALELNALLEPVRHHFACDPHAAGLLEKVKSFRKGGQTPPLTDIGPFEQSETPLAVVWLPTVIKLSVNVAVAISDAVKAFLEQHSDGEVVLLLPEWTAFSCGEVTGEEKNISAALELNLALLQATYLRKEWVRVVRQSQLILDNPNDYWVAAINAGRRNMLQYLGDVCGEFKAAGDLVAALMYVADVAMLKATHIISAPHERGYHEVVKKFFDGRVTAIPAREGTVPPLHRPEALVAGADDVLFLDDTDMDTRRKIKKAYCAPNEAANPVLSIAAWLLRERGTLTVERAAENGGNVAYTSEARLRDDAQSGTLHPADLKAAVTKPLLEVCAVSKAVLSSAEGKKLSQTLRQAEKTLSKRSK
# [8] = target: T4, Tyrosyl-tRNA synthetase, putative (Trypanosoma cruzi (strain CL Brener)); assay: Trypanosoma cruzi tyrosyl tRNA synthetase (TcYRS) SOP; type: functional; settings: 30 µM
# [9] = target: Chromo domain-containing protein 1 (Saccharomyces cerevisiae (strain ATCC 204508 / S288c) (Baker's yeast)) (UniProt P32657); assay: ScCHD-1 Enzyme Inhibition Assay; type: functional; settings: 30 µM; also: in the data most compounds retested in dose-response had high values
# Sequence of Chromo domain-containing protein 1 (Saccharomyces cerevisiae (strain ATCC 204508 / S288c) (Baker's yeast)) (P32657 whole entry, the tested form may be a part): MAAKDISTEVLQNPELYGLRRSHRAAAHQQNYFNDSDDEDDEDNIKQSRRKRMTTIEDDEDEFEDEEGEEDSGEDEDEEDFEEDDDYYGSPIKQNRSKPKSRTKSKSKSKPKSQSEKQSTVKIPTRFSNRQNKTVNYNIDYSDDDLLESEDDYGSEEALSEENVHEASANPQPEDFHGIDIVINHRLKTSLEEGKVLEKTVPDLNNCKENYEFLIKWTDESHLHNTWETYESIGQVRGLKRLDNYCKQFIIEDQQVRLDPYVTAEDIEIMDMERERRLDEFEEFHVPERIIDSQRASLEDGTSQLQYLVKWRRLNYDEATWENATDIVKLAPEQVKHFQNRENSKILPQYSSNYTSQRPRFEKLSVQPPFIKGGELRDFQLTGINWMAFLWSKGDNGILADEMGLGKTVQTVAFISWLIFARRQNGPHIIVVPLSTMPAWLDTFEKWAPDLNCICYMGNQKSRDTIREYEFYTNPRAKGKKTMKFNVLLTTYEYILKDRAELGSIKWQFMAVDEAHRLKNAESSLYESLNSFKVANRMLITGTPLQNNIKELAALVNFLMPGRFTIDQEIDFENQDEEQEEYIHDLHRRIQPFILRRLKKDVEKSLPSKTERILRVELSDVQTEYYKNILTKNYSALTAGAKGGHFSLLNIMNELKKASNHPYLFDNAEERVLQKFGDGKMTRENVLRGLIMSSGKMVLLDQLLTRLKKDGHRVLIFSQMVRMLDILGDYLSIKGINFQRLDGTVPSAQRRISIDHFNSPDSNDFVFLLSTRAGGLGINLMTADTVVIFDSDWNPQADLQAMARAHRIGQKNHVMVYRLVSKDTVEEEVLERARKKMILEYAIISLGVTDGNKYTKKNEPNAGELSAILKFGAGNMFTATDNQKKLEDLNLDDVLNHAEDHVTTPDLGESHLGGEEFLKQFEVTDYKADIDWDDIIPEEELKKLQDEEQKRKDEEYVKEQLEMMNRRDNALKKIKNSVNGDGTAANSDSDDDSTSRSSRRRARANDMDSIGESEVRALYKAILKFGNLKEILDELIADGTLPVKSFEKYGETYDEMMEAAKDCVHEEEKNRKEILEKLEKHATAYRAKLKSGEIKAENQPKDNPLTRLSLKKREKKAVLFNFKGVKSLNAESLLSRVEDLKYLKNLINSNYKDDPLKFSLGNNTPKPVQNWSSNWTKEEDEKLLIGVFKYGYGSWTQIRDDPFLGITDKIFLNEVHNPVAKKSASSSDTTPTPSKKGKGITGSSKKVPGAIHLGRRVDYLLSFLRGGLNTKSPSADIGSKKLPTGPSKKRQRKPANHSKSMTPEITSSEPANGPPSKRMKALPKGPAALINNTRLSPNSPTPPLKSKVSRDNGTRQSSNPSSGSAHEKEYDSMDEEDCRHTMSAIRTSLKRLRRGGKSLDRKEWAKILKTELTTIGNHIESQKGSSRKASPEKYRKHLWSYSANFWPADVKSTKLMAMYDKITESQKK
# Sequence of Protein translocase subunit SecA (Escherichia coli (strain K12)) (P10408 whole entry): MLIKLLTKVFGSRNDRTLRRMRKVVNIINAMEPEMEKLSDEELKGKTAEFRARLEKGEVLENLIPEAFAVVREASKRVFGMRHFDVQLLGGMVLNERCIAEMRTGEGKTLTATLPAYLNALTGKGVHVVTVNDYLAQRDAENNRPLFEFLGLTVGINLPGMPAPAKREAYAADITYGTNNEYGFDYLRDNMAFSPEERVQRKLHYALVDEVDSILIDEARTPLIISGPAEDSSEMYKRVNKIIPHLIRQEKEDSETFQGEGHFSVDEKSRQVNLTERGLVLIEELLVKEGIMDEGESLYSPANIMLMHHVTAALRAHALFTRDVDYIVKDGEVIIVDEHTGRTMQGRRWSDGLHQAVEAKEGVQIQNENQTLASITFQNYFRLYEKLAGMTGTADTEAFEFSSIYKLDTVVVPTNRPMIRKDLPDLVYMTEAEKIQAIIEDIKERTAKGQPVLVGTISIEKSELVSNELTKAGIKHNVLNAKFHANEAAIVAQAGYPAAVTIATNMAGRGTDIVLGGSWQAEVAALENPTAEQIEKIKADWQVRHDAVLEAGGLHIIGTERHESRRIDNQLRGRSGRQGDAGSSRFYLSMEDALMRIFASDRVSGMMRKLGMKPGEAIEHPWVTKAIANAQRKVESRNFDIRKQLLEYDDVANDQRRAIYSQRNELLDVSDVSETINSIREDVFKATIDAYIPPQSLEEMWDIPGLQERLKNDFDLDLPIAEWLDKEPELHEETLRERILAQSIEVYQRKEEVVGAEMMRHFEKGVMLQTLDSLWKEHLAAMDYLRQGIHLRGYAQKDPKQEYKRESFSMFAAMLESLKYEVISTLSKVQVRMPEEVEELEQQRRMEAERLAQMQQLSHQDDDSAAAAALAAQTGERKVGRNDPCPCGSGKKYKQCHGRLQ
Structure (SMILES),Percent Effect [1],Percent Effect [2],Percent Effect [3],Percent Effect [4],Percent Effect (Trypanosoma cruzi),Percent Effect [5],Percent Effect [6],Percent Effect (Homo sapiens),Percent Effect [7],Percent Effect [8],Percent Effect [9]
Cn1nccc1C1CCN(CC(O)c2cccc(F)c2)CC1 (stereo not given),-3.15%,5.06%,0.204%,2.12%,6.89%,-1.14%,4.18%,15.3%,-0.493%,-8.86%,-4.6%
Cn1cc(CN2CCc3onc(COc4cccnc4)c3C2)cn1,6.35%,14.7%,17.2%,-10.2%,-9.43%,-5.11%,16.6%,11.8%,0%,5.13%,-10.7%
Cc1cccc(CNCc2c(C)nn(C)c2N2CCOCC2)n1,0.786%,8.22%,4.7%,2.65%,5.09%,13.2%,19.3%,-6.96%,8.6%,15%,-6.04%
CN(Cc1ccco1)C(=O)CN1CCCCC1Cn1cccn1 (stereo not given),1.65%,0%,6.46%,-9.17%,-1.27%,-2.74%,17.1%,-30.8%,4.76%,9.41%,-9.28%
Cc1cc(C(=O)NCCN2CCCC(C)C2)nn1C (stereo not given),-4.5%,5.2%,-3.57%,-8.23%,-0.187%,0%,0.169%,27.8%,3.88%,7.32%,-0.528%
c1ccc(-c2noc3c2CN(CC2CC2)CC3)cc1,-4.27%,2.74%,-7.86%,-1.17%,-0.979%,-0.455%,6.92%,11.2%,4.3%,10%,0.0734%
Cc1nc(C)n(CC2CN(Cc3cccc(C#N)c3)CCO2)n1 (stereo not given),-0.461%,13.5%,-1.52%,2.34%,2.74%,0.802%,14.6%,0.861%,-10.3%,18.5%,-3.18%
O=C(NCC1CC1)C1CN(C(=O)c2cccs2)CC12CCOCC2 (stereo not given),-8.31%,16%,2.41%,3.43%,0.579%,-52.5%,4.62%,-9.4%,5.21%,-47.5%,-5.08%
Cn1nc(C(=O)N2CCCCC2c2nc3cc(F)ccc3[nH]2)ccc1=O (stereo not given),-6.48%,15.3%,-16.2%,39.4%,10.6%,3.97%,9.82%,-6.87%,2.1%,17.9%,-10.9%
CC(C(=O)NCCOc1cccc(Cl)c1)n1cncn1 (stereo not given),-1.19%,17.7%,-0.802%,-7.8%,2.55%,3.42%,7.94%,-10.4%,-2.46%,13.9%,-5.29%
